From PubChem BioAssay (Tox21)
Records with an inconclusive call do not appear. Active and inactive are the calls of the source. Unless noted, calls follow the shape of the dose curve; as a rule, active = well fitted curve in the direction sought with a large enough effect in the repeat runs; inconclusive = weak or mixed curves; inactive = no such curve, though single readings can be large; an effect the other way counts as inactive or inconclusive.

How the values were obtained:
[1] = qHTS assay to identify small molecule antagonists of the peroxisome proliferator-activated receptor delta (PPARd) signaling pathway - cell viability counter screen (AID 743213); also: nearly all actives have a fitted effect of over 50% in size; also: potency is read from the fitted curve at half-maximal effect
Outline: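 Luminescence from CellTiter-Glo, added after the bla read and incubated 30 min at room temperature, gives viability of HEK293H PPARd-bla cells exposed to compounds for 17 h at 37 C with 300 nM L165041.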

[2] = target: Peroxisome proliferator-activated receptor delta (Homo sapiens) (UniProt Q03181); assay: qHTS assay to identify small molecule antagonists of the peroxisome proliferator-activated receptor delta (PPARd) signaling pathway (AID 743215; active = well fitted inhibition curve with a large enough effect in the signal ratio in the repeat runs, not every such curve was filed as active; the % refers to the signal ratio;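 also: cells stimulated with agonist L165041 at 300 nM final during compound exposure; series mostly up to about 62 µM; % is scaled to controls: 0 for no effect and ±100 for the full control effect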)
Outline: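 With L165041 present at 300 nM final, compounds were incubated 17 h at 37 C on PPARd UAS-bla HEK293H cells. A FRET-based beta-lactamase substrate was then applied for 2 h at room temperature and fluorescence intensity recorded.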

[3] = qHTS assay to identify small molecule agonists of the farnesoid-X-receptor (FXR) signaling pathway - cell viability counter screen (AID 743218); also: % is scaled to controls: 0 for no effect and ±100 for the full control effect; nearly all actives have a fitted effect of over 45% in size
Outline: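 After 16 h at 37 C with test compounds, FXR-bla HEK 293T cells were given LiveBLAzer B/G substrate for 2 h at RT and then CellTiter-Glo; luminescence was taken after 30 min.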

[4] = qHTS assay to identify small molecule antagonists of the farnesoid-X-receptor (FXR) signaling pathway - cell viability counter screen (AID 743221; active = well fitted cell-killing curve with a large enough effect in the repeat runs, not every such curve was filed as active; also: % is scaled to controls: 0 for no effect and ±100 for the full control effect; nearly all actives have a fitted effect of over 50% in size)
Outline: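 Compound effects on cell number were measured as CellTiter-Glo luminescence in HEK 293T cells expressing FXR-UAS-bla, after 16 h at 37 C with 50 uM CDCA (final).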

[5] = target: Vitamin D3 receptor (Homo sapiens) (UniProt P11473); assay: qHTS assay to identify small molecule agonists of the vitamin D receptor (VDR) signaling pathway (AID 743222; calls by dose curve; also: % is scaled to controls: 0 for no effect and ±100 for the full control effect)
Outline: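 VDR-bla cells were seeded, left 4 h, treated with compounds in DMSO for 16 h, incubated 2 h at RT with B/G FRET substrate, and read for fluorescence.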

[6] = target: Vitamin D3 receptor (Homo sapiens) (UniProt P11473); assay: qHTS assay to identify small molecule antagonists of the vitamin D receptor (VDR) signaling pathway (AID 743223; active = well fitted inhibition curve with a large enough effect in the signal ratio in the repeat runs, not every such curve was filed as active; the % refers to the signal ratio; also: % is scaled to controls: 0 for no effect and ±100 for the full control effect)
Outline: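 Beta-lactamase activity in VDR-bla cells is measured by FRET substrate fluorescence (2 h, room temperature) after cells spend 16 h at 37C with test compound and 3 nM final 1alpha,25-dihydroxyvitamin D3.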

[7] = qHTS assay to identify small molecule agonists of the vitamin D receptor (VDR) signaling pathway - cell viability counter screen (AID 743224); also: series mostly up to about 63 µM; % is scaled to controls: 0 for no effect and ±100 for the full control effect; nearly all actives have a fitted effect of over 50% in size
Outline: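 Here cell health was gauged by luminescent ATP detection (CellTiter-Glo, 30 min RT) in VDR-bla cells that had been incubated with test compounds for 16 h at 37C and 5% CO2.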

[8] = qHTS assay to identify small molecule agonists of the NFkB signaling pathway - cell viability counter screen (AID 1159515; calls by dose curve; also: series mostly up to about 61 µM; % is scaled to controls: 0 for no effect and ±100 for the full control effect; nearly all actives have a fitted effect of over 55% in size)
Outline: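 5 hr compound treatment of NFkB-bla ME-180 cells (2,000/well, seeded overnight beforehand), followed by reporter substrate for 1.5 hr. CellTiter-Glo added afterward; luminescence after 30 min RT.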

[9] = qHTS assay to identify small molecule agonists of the endoplasmic reticulum stress response signaling pathway (AID 1159516; active = well fitted activation curve with a large enough effect in the signal ratio in the repeat runs, not every such curve was filed as active; the % refers to the signal ratio; also: % is scaled to controls: 0 for no effect and ±100 for the full control effect)
Outline: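 Reporter HeLa cells (ESRE-beta-lactamase) underwent 5 hr compound incubation at 37 C and 5% CO2 in quantitative HTS format. Detection followed 2 hr of FRET substrate loading at room temperature.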

[10] = qHTS assay to identify small molecule antagonists of the retinoid-related orphan receptor gamma (ROR-gamma) signaling pathway - cell viability counter screen (AID 1159520); also: % is scaled to controls: 0 for no effect and ±100 for the full control effect; nearly all actives have a fitted effect of over 50% in size
Outline: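 Tet-on ROR gamma CHO cells were given compounds for 2 hr, then doxycycline hyclate at 1 uM final, and incubated 16 hr at 37 C. Viability was measured as ATP content by CellTiter-Glo luminescence.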

[11] = target: Nuclear receptor ROR-gamma (Homo sapiens) (UniProt P51449); assay: qHTS assay to identify small molecule antagonists of the retinoid-related orphan receptor gamma (ROR-gamma) signaling pathway (AID 1159521)
Outline: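 Screening format: cell-based luciferase reporter in CHO cells with doxycycline-inducible RORγ. Compound pre-exposure lasts 2 h, doxycycline is 1 uM final, induction runs 16 h at 37 C, and ONE-Glo luminescence is read.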

[12] = qHTS assay to identify small molecule agonists of the AP-1 signaling pathway (AID 1159526; calls by dose curve; also: % is scaled to controls: 0 for no effect and ±100 for the full control effect)
[13] = target: Retinoic acid receptor RXR-alpha (Homo sapiens) (UniProt P19793); assay: qHTS assay to identify small molecule agonists of the RXR signaling pathway (AID 1159527; calls by dose curve; also: nearly all actives have a fitted effect of over 35% in size; also: potency is read from the fitted curve at half-maximal effect)
Outline: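 Fluorescence ratio readout (460 vs 530 nm) from GeneBLAzer RXR-alpha HEK 293T cells after 16 hr compound treatment; cells seeded 5 hr beforehand in low-serum, charcoal-stripped medium.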

[14] = qHTS assay to identify small molecule agonists of the peroxisome proliferator-activated receptor delta (PPARd) signaling pathway - cell viability counter screen (AID 743211); also: % is scaled to controls: 0 for no effect and ±100 for the full control effect; nearly all actives have a fitted effect of over 55% in size
Outline: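 Following 5 h plating at 37 C and 5% CO2, PPARd UAS-bla HEK293H cells took up test compounds for 17 h. Viability was quantified by luminescence 30 min after CellTiter-Glo addition at room temperature.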

[15] = qHTS assay to identify small molecule antagonists of the vitamin D receptor (VDR) signaling pathway - cell viability counter screen (AID 743225)
Outline: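 In this counter screen, VDR-bla HEK 293T cells receive test compound plus 3 nM final calcitriol for 16 h at 37C. Room-temperature steps of 2 h with the beta-lactamase substrate, then 30 min with CellTiter-Glo, precede the luminescence read.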

[16] = qHTS assay to identify small molecule agonists of the AP-1 signaling pathway - cell viability counter screen (AID 1159525; calls by dose curve; also: nearly all actives have a fitted effect of over 55% in size)
Outline: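 AP-1-bla ME-180 cells in Opti-MEM with 0.5% dialyzed FBS, compound exposure 5 h at 37 C in 15-point titration. Viability read in the same wells as ATP content by CellTiter-Glo luminescence, normalised to tetra-n-octylammonium bromide and DMSO controls.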

[17] = target: Bile acid receptor (Homo sapiens) (UniProt Q96RI1); assay: qHTS assay to identify small molecule antagonists of the farnesoid-X-receptor (FXR) signaling pathway (AID 743217; active = well fitted inhibition curve with a large enough effect in the signal ratio in the repeat runs, not every such curve was filed as active; the % refers to the signal ratio; also: % is scaled to controls: 0 for no effect and ±100 for the full control effect)
Outline: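 In this cell-based antagonist screen, inhibition of CDCA-driven (50 uM final) UAS-beta-lactamase expression in HEK 293T cells was measured by FRET fluorescence following 16 h compound exposure at 37 °C.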

[18] = target: Bile acid receptor (Homo sapiens) (UniProt Q96RI1); assay: qHTS assay to identify small molecule agonists of the farnesoid-X-receptor (FXR) signaling pathway (AID 743220; active = well fitted activation curve with a large enough effect in the signal ratio in the repeat runs, not every such curve was filed as active; the % refers to the signal ratio; also: % is scaled to controls: 0 for no effect and ±100 for the full control effect)
Outline: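 Beta-lactamase reporter under UAS control in GeneBLAzer FXR HEK 293T cells (5000/well) measured with LiveBLAzer FRET substrate after 2 h at room temperature. Compound exposure lasted 16 h at 37C.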

[19] = target: Peroxisome proliferator-activated receptor delta (Homo sapiens) (UniProt Q03181); assay: qHTS assay to identify small molecule agonists of the peroxisome proliferator-activated receptor delta (PPARd) signaling pathway (AID 743212; calls by dose curve; also: % is scaled to controls: 0 for no effect and ±100 for the full control effect)
Outline: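 Quantitative high-throughput agonist screen in a HEK293H beta-lactamase reporter line under UAS control. Compounds in DMSO, at 37 C. Fluorescence read after 2 h with FRET substrate at room temperature.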

Sequence of Peroxisome proliferator-activated receptor delta (Homo sapiens) (Q03181 whole entry, looked up): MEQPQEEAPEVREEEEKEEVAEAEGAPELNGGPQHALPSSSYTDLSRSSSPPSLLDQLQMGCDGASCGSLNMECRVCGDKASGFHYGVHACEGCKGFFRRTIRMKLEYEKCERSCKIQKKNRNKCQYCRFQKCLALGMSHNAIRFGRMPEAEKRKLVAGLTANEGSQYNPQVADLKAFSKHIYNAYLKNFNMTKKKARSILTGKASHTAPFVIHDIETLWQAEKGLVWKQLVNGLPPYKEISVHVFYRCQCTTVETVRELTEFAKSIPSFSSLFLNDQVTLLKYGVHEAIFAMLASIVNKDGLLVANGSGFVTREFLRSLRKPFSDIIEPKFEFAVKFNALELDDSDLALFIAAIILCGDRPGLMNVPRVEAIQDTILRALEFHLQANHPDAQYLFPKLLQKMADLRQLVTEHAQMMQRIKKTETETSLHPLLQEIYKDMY
Sequence of Bile acid receptor (Homo sapiens) (Q96RI1 whole entry, looked up): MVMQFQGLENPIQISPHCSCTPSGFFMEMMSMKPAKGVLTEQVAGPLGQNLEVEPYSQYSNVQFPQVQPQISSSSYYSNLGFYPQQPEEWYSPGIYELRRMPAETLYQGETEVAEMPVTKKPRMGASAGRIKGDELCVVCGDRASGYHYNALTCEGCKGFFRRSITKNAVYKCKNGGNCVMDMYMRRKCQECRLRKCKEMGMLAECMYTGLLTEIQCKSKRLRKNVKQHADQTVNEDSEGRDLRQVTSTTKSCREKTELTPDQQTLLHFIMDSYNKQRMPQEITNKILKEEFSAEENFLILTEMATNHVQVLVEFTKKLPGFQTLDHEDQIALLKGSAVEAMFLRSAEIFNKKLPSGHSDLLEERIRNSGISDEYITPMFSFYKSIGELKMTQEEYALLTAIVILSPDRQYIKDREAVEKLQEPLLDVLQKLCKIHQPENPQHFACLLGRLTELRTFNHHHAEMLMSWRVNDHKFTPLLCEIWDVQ
Sequence of Vitamin D3 receptor (Homo sapiens) (P11473 whole entry, looked up): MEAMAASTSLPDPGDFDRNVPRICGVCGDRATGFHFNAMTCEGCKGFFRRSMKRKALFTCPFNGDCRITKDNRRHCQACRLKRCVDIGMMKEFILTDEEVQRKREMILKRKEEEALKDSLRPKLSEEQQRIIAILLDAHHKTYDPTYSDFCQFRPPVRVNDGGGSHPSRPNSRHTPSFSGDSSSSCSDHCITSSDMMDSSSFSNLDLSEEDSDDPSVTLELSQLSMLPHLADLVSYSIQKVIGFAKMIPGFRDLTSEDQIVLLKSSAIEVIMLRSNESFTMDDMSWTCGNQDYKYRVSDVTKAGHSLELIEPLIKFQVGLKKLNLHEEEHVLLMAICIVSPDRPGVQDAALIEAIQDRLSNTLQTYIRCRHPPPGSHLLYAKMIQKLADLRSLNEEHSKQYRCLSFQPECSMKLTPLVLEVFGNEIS
Sequence of Retinoic acid receptor RXR-alpha (Homo sapiens) (P19793 whole entry, looked up): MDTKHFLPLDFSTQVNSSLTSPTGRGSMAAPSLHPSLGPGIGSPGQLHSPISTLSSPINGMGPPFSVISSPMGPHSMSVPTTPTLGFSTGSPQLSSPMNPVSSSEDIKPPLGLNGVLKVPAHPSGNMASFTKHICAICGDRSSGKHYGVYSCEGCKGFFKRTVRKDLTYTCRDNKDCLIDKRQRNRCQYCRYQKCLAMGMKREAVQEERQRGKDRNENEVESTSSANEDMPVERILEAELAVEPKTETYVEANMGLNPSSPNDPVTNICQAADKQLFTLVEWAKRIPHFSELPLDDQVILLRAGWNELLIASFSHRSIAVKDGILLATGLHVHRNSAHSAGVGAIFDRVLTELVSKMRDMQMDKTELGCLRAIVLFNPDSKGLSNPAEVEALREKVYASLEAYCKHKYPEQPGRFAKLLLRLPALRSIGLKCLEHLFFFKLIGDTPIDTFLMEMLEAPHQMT

CCC(C)Br (stereo not given)
inactive: Potency [1] | Potency [2] | Potency [3] | Potency [4] | Potency [5] | Potency [6] | Potency [7] | Potency [8] | Potency [9] | Potency [10] | Potency [11] | Potency [12] | Potency [13]

CC(=O)[O-].CC(=O)[O-].CC(=O)[O-].[Sb+3]
inactive: activity change, negative = cytotoxicity [14] -20.9% [at 5.95 µM] | viability change, negative = cytotoxic [1] -8.28% [at 6.26 µM] | activity change, negative = cytotoxicity [7] -16.2% [at 5.95 µM] | viability change, negative = cytotoxic [15] 0.879% [at 6.95 µM] | activity, negative = cytotoxic [8] -2.51% [at 6.95 µM] | activation [9] 3.53% [at 6.95 µM] | activity, negative = cytotoxicity [10] 1.09% [at 3.27 µM] | viability change, negative = cytotoxic [16] -1.02% [at 2.72 µM] | activation [12] -1.15% [at 2.72 µM] | activation [13] -1.11% [at 2.71 µM]

CC(C)Br
inactive: Potency [1] | Potency [17] | Potency [3] | Potency [18] | Potency [5] | Potency [6] | Potency [7] | Potency [15] | Potency [8] | Potency [9] | Potency [10] | Potency [16]

CC(Cc1ccc2c(c1)OCO2)NO (stereo not given)
inactive: Potency [14] | Potency [19] | Potency [1] | Potency [2] | Potency [17] | Potency [3] | Potency [18] | Potency [4] | Potency [5] | Potency [6] | Potency [7] | Potency [8] | Potency [9] | Potency [10] | Potency [16] | Potency [12] | Potency [13]

COc1ccc2[nH]cc(CCN(C(C)C)C(C)C)c2c1
inactive: Potency [19] | Potency [1] | Potency [2] | Potency [5] | Potency [6] | Potency [7] | Potency [8] | Potency [9] | Potency [10] | Potency [16]

Cc1c([N+](=O)[O-])c(C)c([N+](=O)[O-])c(C(C)(C)C)c1[N+](=O)[O-]
active: Potency [13] 12.3 µM
inactive: Potency [14] | Potency [19] | Potency [1] | Potency [2] | Potency [5] | Potency [6] | Potency [7] | Potency [8] | Potency [9] | Potency [10] | Potency [16] | Potency [12]

CCOC(=O)Cc1ccccc1
inactive: Potency [14] | Potency [2] | Potency [17] | Potency [3] | Potency [18] | Potency [4] | Potency [5] | Potency [6] | Potency [7] | Potency [8] | Potency [9] | Potency [10] | Potency [11] | Potency [12] | Potency [13]

CC(C)c1c(CN(C)C(C)Cc2ccccc2)n(C)n(-c2ccccc2)c1=O (stereo not given)
active: Potency [1] 13.3 µM
inactive: Potency [14] | Potency [19] | Potency [18] | Potency [4] | Potency [5] | Potency [15] | Potency [8] | Potency [9] | Potency [10] | Potency [16] | Potency [12]

C=CCOC(=O)c1ccccc1N
inactive: Potency [14] | Potency [19] | Potency [1] | Potency [2] | Potency [3] | Potency [4] | Potency [5] | Potency [15] | Potency [8] | Potency [9] | Potency [10] | Potency [16] | Potency [12]

COc1ccc2c3c1O[C@H]1[C@H](O)CC[C@H]4[C@@H](C2)N(C)CC[C@@]341
inactive: Potency [14] | Potency [1] | Potency [2] | Potency [3] | Potency [15] | Potency [8] | Potency [9] | Potency [10] | Potency [11] | Potency [12] | Potency [13]

CCCCC(CC)COC(=O)c1ccccc1C(=O)OCC(CC)CCCC (stereo not given)
inactive: Potency [2] | Potency [8] | Potency [9] | Potency [10] | Potency [16] | Potency [12]

CCOP(=O)(Sc1ccccc1)Sc1ccccc1
inactive: Potency [1] | Potency [2] | Potency [17] | Potency [4] | Potency [5] | Potency [6] | Potency [15] | Potency [8] | Potency [9] | Potency [10] | Potency [11] | Potency [16]

CNC(C)(C)Cc1ccccc1
inactive: Potency [14] | Potency [19] | Potency [1] | Potency [2] | Potency [3] | Potency [4] | Potency [5] | Potency [6] | Potency [7] | Potency [15] | Potency [8] | Potency [9] | Potency [10] | Potency [16] | Potency [12] | Potency [13]

CC1(C)C(C=C(Cl)Cl)C1C(=O)OC(C#N)c1ccc(F)c(Oc2ccccc2)c1 (stereo not given)
inactive: Potency [14] | Potency [1] | Potency [2] | Potency [4] | Potency [5] | Potency [7] | Potency [8] | Potency [9] | Potency [10] | Potency [16]

O=Cc1ccccc1
inactive: Potency [14] | Potency [19] | Potency [2] | Potency [17] | Potency [3] | Potency [18] | Potency [4] | Potency [5] | Potency [6] | Potency [8] | Potency [9] | Potency [10] | Potency [16] | Potency [12] | Potency [13]

O=c1[nH]c2cc(Cl)ccc2n1C1CCNCC1
inactive: Potency [14] | Potency [1] | Potency [2] | Potency [17] | Potency [3] | Potency [18] | Potency [4] | Potency [5] | Potency [6] | Potency [7] | Potency [8] | Potency [9] | Potency [10] | Potency [16] | Potency [12]

[Cl-].[Cl-].[Sn+2]
inactive: Potency [14] | Potency [1] | Potency [3] | Potency [7] | Potency [15] | Potency [8] | Potency [9] | Potency [10] | Potency [16] | Potency [12] | Potency [13]

COc1c2c(cc3c1OCO3)CCN(C)C2
inactive: Potency [14] | Potency [1] | Potency [2] | Potency [3] | Potency [4] | Potency [6] | Potency [7] | Potency [15] | Potency [8] | Potency [9] | Potency [10] | Potency [11] | Potency [16] | Potency [13]
